# Measurements reported in ChEMBL document CHEMBL1961873, “Compounds: GSK PKIS; Assays: Nanosyn kinase panel” (2012).
# Molecular target: Tyrosine-protein kinase Fer (Homo sapiens) (UniProt P16591)
# Details: at 1 µM
# Tyrosine-protein kinase Fer (Homo sapiens), sequence (P16591 whole entry, looked up): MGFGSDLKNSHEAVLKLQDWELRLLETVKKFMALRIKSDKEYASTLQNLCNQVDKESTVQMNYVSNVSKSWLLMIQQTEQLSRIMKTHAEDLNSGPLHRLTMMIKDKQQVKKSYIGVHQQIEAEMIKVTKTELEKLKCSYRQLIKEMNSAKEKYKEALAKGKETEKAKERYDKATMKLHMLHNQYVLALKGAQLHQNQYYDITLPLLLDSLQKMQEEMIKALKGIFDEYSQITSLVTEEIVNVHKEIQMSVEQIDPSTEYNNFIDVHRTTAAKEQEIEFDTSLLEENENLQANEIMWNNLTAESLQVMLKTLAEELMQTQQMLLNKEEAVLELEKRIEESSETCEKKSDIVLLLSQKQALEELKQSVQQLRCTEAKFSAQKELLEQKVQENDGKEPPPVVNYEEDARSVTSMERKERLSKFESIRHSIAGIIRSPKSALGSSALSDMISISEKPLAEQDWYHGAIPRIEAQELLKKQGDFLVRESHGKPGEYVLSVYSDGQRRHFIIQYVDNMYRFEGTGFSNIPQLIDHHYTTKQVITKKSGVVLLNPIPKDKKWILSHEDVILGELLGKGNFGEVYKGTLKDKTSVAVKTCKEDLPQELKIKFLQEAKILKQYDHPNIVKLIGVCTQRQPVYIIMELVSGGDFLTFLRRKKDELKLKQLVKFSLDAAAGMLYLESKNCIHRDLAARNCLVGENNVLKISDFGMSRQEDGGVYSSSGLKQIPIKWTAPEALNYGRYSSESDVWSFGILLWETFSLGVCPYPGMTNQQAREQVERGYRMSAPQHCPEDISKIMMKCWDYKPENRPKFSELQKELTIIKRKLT
row,Structure (SMILES),inhibition [%]
1,O=C(Nc1n[nH]c2nnc(-c3cccnc3)cc12)C1CC1,0.68
2,CN1CCC(n2cnc(-c3ccc(F)cc3)c2-c2ccnc(NCCO)n2)CC1,7.14
3,COc1cc2c(cc1Nc1nc(Nc3cccc(F)c3C(N)=O)c3cc[nH]c3n1)N(C(=O)CN1CCN(C(C)C)CC1)CC2,53.2
4,COc1ccc2ncn(-c3cc(O[C@H](C)c4ccccc4C(F)(F)F)c(C(N)=O)s3)c2c1,3.58
5,O=C(O[C@H]1CN[C@H](C#Cc2cc3ncnc(Nc4ccc5c(ccn5Cc5cc(F)ccc5F)c4)c3s2)C1)N1CCOCC1,5.55
6,c1ccc(-c2n[nH]cc2-c2ccnc(-c3ccc(OCCn4ccnc4)cc3)c2)nc1,1.84
7,CCn1c(-c2nonc2N)nc2cncc(C(=O)NCCNC)c21,3.14
8,COc1cc(N2CCN(C(C)C)CC2)ccc1Nc1nc(Nc2cccc3ncccc23)c2cc[nH]c2n1,44.4
9,Cc1cc(O)cc(C)c1/C=C/c1cncc(C(N)=O)c1,1.87
10,FC(F)(F)CNc1nccc(-c2cnn3ncccc23)n1,0.92
11,COc1ccc(-c2nn3ncccc3c2-c2ccnc(Nc3ccc(F)c(F)c3)n2)cc1,7.64
12,COc1ccc(Nc2ncc(-c3ccccc3)o2)cc1OC,4.34
13,CS(=O)(=O)CCNCc1ccc(-c2ccc3ncnc(Nc4ccc(OCc5cccc(C(F)(F)F)c5)cc4)c3c2)o1,0.74
14,CNC(=O)c1ncccc1Nc1nc(Nc2cc3c(cc2OC)CCCN3C(=O)CN(C)C)nc2[nH]ccc12,80.1
15,CS(=O)(=O)Nc1ccc(-c2ccc3c(NC(=O)C4CC4)n[nH]c3c2)cc1,11.5
16,CN(c1ccc(NC(=O)NCCN2CCOCC2)cc1)c1ccnc(Nc2ccc(CS(C)(=O)=O)cc2)n1,20.6

# Molecular target: Tyrosine-protein kinase Fes/Fps (Homo sapiens) (UniProt P07332)
# Sequence (P07332 whole entry): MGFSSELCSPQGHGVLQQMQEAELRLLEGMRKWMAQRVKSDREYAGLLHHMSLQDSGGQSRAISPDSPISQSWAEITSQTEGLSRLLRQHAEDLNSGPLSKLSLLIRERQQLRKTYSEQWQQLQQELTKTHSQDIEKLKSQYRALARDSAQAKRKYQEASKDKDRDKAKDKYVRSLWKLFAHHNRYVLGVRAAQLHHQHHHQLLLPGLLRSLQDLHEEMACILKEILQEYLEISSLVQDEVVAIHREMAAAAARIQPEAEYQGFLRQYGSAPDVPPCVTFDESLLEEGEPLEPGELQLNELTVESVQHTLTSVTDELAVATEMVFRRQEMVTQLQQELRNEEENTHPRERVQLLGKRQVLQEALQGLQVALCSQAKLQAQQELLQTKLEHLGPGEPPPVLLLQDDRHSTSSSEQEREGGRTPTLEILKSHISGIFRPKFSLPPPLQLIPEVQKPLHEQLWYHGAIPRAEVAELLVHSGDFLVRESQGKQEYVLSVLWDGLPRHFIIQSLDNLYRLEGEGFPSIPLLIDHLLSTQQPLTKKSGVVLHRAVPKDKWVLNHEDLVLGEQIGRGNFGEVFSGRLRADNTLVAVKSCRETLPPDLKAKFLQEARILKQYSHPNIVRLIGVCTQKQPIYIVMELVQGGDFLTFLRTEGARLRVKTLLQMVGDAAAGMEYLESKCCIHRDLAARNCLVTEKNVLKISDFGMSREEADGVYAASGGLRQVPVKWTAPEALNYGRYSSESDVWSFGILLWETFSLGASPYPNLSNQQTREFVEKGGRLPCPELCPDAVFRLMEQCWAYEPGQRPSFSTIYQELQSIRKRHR
# Details: at 0.1 µM
row,Structure (SMILES),inhibition [%]
1,COc1cccc(-n2ncc3c(N/N=C/c4ccc(C(=O)NCCN(C)C)cc4)ncnc32)c1,1.87
2,O=C(O[C@H]1CN[C@H](C#Cc2cc3ncnc(Nc4ccc5c(cnn5Cc5ccccc5)c4)c3s2)C1)N1CCOCC1,-0.09
3,COc1cc(N2CCN(C(C)C)CC2)ccc1Nc1nc(Nc2cccc(F)c2C(=O)O)c2cc[nH]c2n1,18.5
4,COC(=O)Nc1nc2ccc(Oc3ccc(NC(=O)Nc4cc(C(F)(F)F)ccc4F)cc3)cc2s1,0.15
5,CCS(=O)(=O)c1ccc(OC)c(Nc2ncc(-c3cccc(C(C)=O)c3)o2)c1,1.69
6,CN(C)CCNC(=O)Nc1ccc(N(C)c2ccnc(Nc3ccc(CS(C)(=O)=O)cc3)n2)cc1,3.36
7,CC1(C)CC(n2cnc(-c3ccc(F)cc3)c2-c2ccnc(N)n2)CC(C)(C)N1,-0.11
8,CCS(=O)(=O)c1ccc(OC)c(Nc2ncc(-c3cccc(F)c3)o2)c1,4.72
9,Fc1cccc(COc2ccc(Nc3ncncc3C#Cc3ccccc3)cc2Cl)c1,2.55
10,COc1ccccc1-c1cc(/C=C2\C(=O)Nc3ncc(Br)cc32)cc(Br)c1O,3.24
11,OCCCNc1nccc(-c2c(-c3ccc(F)cc3)nn3cc(C(F)(F)F)ccc23)n1,1.95
12,NS(=O)(=O)c1ccc(N/N=C2\C(=O)Nc3cccc(CCc4ccncc4)c32)cc1,0.64
13,O=C1Nc2ccccc2/C1=C1\CCc2cc(O)ccc21,4.19
14,COc1cccc(Nc2nccc(-c3cnn4ncccc34)n2)c1,8.87
15,CS(=O)(=O)Nc1ccc(-c2cc(-c3ccccc3)cc(C(N)=O)c2N)cc1,1.07
16,O=C(Nc1n[nH]c2nnc(-c3cccnc3)cc12)C1CC1,-0.26

row,Structure (SMILES),inhibition [%]
1,CN1CCC(n2cnc(-c3ccc(F)cc3)c2-c2ccnc(NCCO)n2)CC1,2.72
2,COc1cc2c(cc1Nc1nc(Nc3cccc(F)c3C(N)=O)c3cc[nH]c3n1)N(C(=O)CN1CCN(C(C)C)CC1)CC2,14
3,COc1ccc2ncn(-c3cc(O[C@H](C)c4ccccc4C(F)(F)F)c(C(N)=O)s3)c2c1,-0.21
4,O=C(O[C@H]1CN[C@H](C#Cc2cc3ncnc(Nc4ccc5c(ccn5Cc5cc(F)ccc5F)c4)c3s2)C1)N1CCOCC1,3.3
5,c1ccc(-c2n[nH]cc2-c2ccnc(-c3ccc(OCCn4ccnc4)cc3)c2)nc1,-0.05
6,CCn1c(-c2nonc2N)nc2cncc(C(=O)NCCNC)c21,4.48
7,COc1cc(N2CCN(C(C)C)CC2)ccc1Nc1nc(Nc2cccc3ncccc23)c2cc[nH]c2n1,0.44
8,Cc1cc(O)cc(C)c1/C=C/c1cncc(C(N)=O)c1,1.69
9,FC(F)(F)CNc1nccc(-c2cnn3ncccc23)n1,2.11
10,COc1ccc(-c2nn3ncccc3c2-c2ccnc(Nc3ccc(F)c(F)c3)n2)cc1,2.66
11,COc1ccc(Nc2ncc(-c3ccccc3)o2)cc1OC,0.6
12,CS(=O)(=O)CCNCc1ccc(-c2ccc3ncnc(Nc4ccc(OCc5cccc(C(F)(F)F)c5)cc4)c3c2)o1,3.52
13,CNC(=O)c1ncccc1Nc1nc(Nc2cc3c(cc2OC)CCCN3C(=O)CN(C)C)nc2[nH]ccc12,44.3
14,CS(=O)(=O)Nc1ccc(-c2ccc3c(NC(=O)C4CC4)n[nH]c3c2)cc1,2.68
15,CN(c1ccc(NC(=O)NCCN2CCOCC2)cc1)c1ccnc(Nc2ccc(CS(C)(=O)=O)cc2)n1,2.04
